# An excerpt weighted towards active compounds, which were near 6.9% of everything screened.
# Giardia kill – Small Molecules that selectively kill Giardia lamblia: qHTS. Giardia lamblia trophozoite viability. activity change, % at 7.66 µM, hits read low. 340,000 compounds, 0.15% hits. AID 540267, 2011; in the data active = activity change below about -80%; inconclusive = between about -30% and that limit;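 note: parasites exposed to compound for two days anaerobically before the ATP read; % is set by controls: 0 for no effect and ±100 for the full control effect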
#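 Killing of trophozoites was scored by loss of ATP luminescence after a 48 hrs anaerobic exposure to compounds at 37 deg C, using 100 cells per well.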
# MCF10A rereplic – A quantitative high throughput screen for small molecules that induce DNA re-replication in MCF 10a normal breast cells; 350,000 compounds, 2.9% hits; MCF 10A DNA re-replication, Hoechst nuclear intensity, 48 h; Potency, µM (titrated, usually from 46.1 µM), for inactives: at the top dose activity, positive = re-replication, actives largely listed as activators; note: potency is the fitted concentration of half-maximal effect; % of control where 0% means no effect; nearly all actives have a fitted effect of over 50% in size
# KB-V1 MDR tox – qHTS assay for MDR1-selective chemotherapeutics: Primary screen using the drug-selected MDR subline cells KB-V1. KB-V1 MDR cells viability, CellTiter-Glo, 72 h. Potency, µM (highest dose often 46.1 µM), most hits filed as cytotoxic. 400,000 compounds, 3.4% hits; note: potency is the fitted concentration of half-maximal effect; % is set by controls: 0 for no effect and ±100 for the full control effect; nearly all actives have a fitted effect of over 60% in size
#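 Drug-selected KB-V1 cells, grown in DMEM lacking phenol red with 10% FBS, receive compound titrations; after three days at 37 degrees C, surviving cell ATP is quantified by CellTiter-Glo luminescence and responses normalized and curve-fitted.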
# SW480 rerep – A quantitative high throughput screen for small molecules that induce DNA re-replication in SW480 colon adenocarcinoma cells. SW480 DNA re-replication, Hoechst DNA content imaging, 48 h. Potency, µM (series often up to 46.1 µM), for inactives: top-dose re-replication activation, actives largely listed as activators. 340,000 compounds, 1.8% hits. AID 624297, 2012; note: potency is the fitted concentration of half-maximal effect; % of control where 0% means no effect; nearly all actives have a fitted effect of over 55% in size
#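 First, 250 cells per well were seeded. Next, compound or vehicle (23 nL) was pinned in, plates sat 48 hr at 37 C. Finally Hoechst was added for 40 min before fluorescence scanning.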
# S-ASM inh – Inhibitors of Secretory Acid Sphingomyelinase (S-ASM): qHTS; Sphingomyelin phosphodiesterase (Homo sapiens), P17405; placental ASM, HMU-PC fluorogenic substrate, 60 min; Potency, µM (doses to about 57.5 µM), without a hit: at the highest dose activity change, negative = inhibition, actives largely listed as inhibitors; 340,000 compounds, 0.006% hits; AID 504937, 2011; note: potency is the fitted concentration of half-maximal effect
# Target sequence (P17405 47-631 limits assumed): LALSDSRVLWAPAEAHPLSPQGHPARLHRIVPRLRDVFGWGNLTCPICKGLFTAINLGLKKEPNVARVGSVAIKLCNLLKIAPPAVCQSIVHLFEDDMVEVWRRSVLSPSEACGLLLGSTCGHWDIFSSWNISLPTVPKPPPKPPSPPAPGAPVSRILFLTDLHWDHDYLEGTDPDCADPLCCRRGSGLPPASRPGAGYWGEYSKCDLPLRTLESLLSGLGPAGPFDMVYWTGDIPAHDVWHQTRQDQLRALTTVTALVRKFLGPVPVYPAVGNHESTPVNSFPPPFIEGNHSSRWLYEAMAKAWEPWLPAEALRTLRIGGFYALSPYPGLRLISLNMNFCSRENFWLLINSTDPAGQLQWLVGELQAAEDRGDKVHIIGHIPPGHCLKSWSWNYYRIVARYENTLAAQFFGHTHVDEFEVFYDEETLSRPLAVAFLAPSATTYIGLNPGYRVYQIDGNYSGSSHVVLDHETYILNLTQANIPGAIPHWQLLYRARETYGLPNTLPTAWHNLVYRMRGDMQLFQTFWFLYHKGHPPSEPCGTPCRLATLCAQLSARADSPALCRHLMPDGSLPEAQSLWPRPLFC
#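 HMU-PC0 cleavage (9 uM final) by human placental ASM, 60 min at 37 °C following 10 min compound exposure at RT; stopped at pH 10, fluorescence Ex 386/Em 447 nm.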
# KB-3-1 tox – qHTS assay for MDR1-selective chemotherapeutics: Primary screen using the parental adenocarcinoma cell KB-3-1 | KB-3-1 viability, CellTiter-Glo ATP luminescence, 72 h | Potency, µM (highest dose often 46.1 µM), hits mostly cytotoxic | 400,000 compounds, 1.4% hits | AID 1347075, 2019; note: potency is the fitted concentration of half-maximal effect; % is set by controls: 0 for no effect and ±100 for the full control effect; nearly all actives have a fitted effect of over 60% in size
#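 KB-3-1 cells, DMEM (no phenol red) + 10% FBS; compound by pin transfer, 72 h, 37 °C. Readout: CellTiter-Glo luminescence after 10 min. Data normalized, curve-fitted.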
# Starred values were filed as active, the others as inactive; i = inactive; ? = inconclusive; . = no result given. Unless noted, calls come from the whole dose curve; as a rule, active = well fitted curve in the direction sought with a large enough effect; inconclusive = small, poorly fitted or top-dose-only effect, or another doubt; inactive = no such curve, though single readings can be large; an effect the other way counts as inactive or inconclusive.
SMILES,Giardia kill,MCF10A rereplic,KB-V1 MDR tox,SW480 rerep,S-ASM inh,KB-3-1 tox
CN(C)CCN1C(=O)c2oc3ccc(Cl)cc3c(=O)c2C1c1cccc(Br)c1 (configuration not stated),22,-1%,i,-5%,-1%,i
Cc1cc(C)c(C(=O)COC(=O)C2CC3CCCC(C2)C3=O)c(C)c1 (configuration not stated),-5,9%,i,-2%,-2%,i
COc1ccc(-n2c(=O)c3sc4ccccc4c3n(CC(=O)NCc3ccccc3)c2=O)cc1,.,.,i,.,.,i
CCCCNC(=O)C1CCN(c2nc(C)cc(C)n2)CC1,-26,5%,i,-81%,-1%,i
CCC1CCc2nc3sc(C(=O)Nc4cccc(C(F)(F)F)c4)c(N)c3cc2C1 (configuration not stated),.,.,i,.,.,i
N#Cc1c(-c2cccnc2)c2c([nH]c1=O)-c1ccccc1OC2,-13,15µM*,i,2.6µM*,i,i
CCN1CCN(Cc2cccc(Oc3ccc(Cl)cc3)c2)CC1,1,16µM*,?,16µM*,1%,i
N#Cc1ccc(NC(=O)COc2ccc(-n3cnnn3)cc2)cc1,-6,-1%,i,1%,1%,?
O=C(CSc1cccc[n+]1[O-])CSc1cccc[n+]1[O-],-29,-14%,?,6.5µM*,7%,i
O=[N+]([O-])c1nn(-c2ccc3c(c2)OCCO3)n(O)c1=NC1CCCCC1,-84*,26%,?,?,-12%,i
O=c1ccn(Cc2ccccc2)c(=O)n1Cc1ccccc1,-5,21µM*,i,-9%,-1%,i
COc1ccc(-c2ccc(SC)nn2)cc1,?,-3%,9.2µM*,-2%,-1%,8.2µM*
COCCCNC(=O)COc1ccc(S(=O)(=O)NCc2ccccc2)cc1Cl,4,1%,21µM*,-5%,0%,i
COc1ccc2c(c1)c(N1CCCC1=O)c(C(=O)Nc1ccc(Cl)cc1C)n2C,.,.,i,.,.,i
Cn1c(SCC(=O)N2CCCCCC2)nc2c(c1=O)SCC2,9,0%,i,-7%,0%,i
Cc1nc2c3cc(F)ccc3n(Cc3ccccc3)c2s1,5,19%,?,?,-3%,16µM*
COc1cccc(CNC(=O)COc2ccc(C(=O)c3ccccc3)cc2)c1,?,?,21µM*,?,-1%,?
O=C(Nc1c(-c2ccc(F)cc2)nc2ccccn12)c1ccccc1F,.,.,i,.,.,i
Oc1ccccc1N=Nc1ccccc1O,5,19%,?,?,-3%,7.3µM*
O=S(=O)(c1ccccc1)c1ncc(C(F)(F)F)cc1Cl,10,6.3µM*,i,?,5%,i
COc1ccc2c(CNCc3cccs3)c(C(=O)O)n(Cc3ccc(F)cc3)c2c1,.,.,i,.,.,16µM*
COCCn1c(SCC(=O)NCC2CCCO2)nc2c([nH]c3ccccc32)c1=O (configuration not stated),6,1%,i,-23%,-1%,i
Cc1ccc(CN2CC34C=CC(O3)C(C(=O)NCc3ccco3)C4C2=O)cc1 (configuration not stated),23,0%,18µM*,-4%,0%,i
COc1ccc(C2=NN(CN3C(=O)C(=O)c4ccccc43)C(c3ccc(OC)cc3)C2)cc1 (configuration not stated),17,2%,i,5.8µM*,-17%,i
Cc1ccn2c(NC3CCCCC3)c(-c3ccc(C)o3)nc2c1,-15,.,.,.,.,.
SMILES,Giardia kill,MCF10A rereplic,KB-V1 MDR tox,SW480 rerep,S-ASM inh,KB-3-1 tox
O=C(Nc1cc(=O)[nH]c(=O)[nH]1)c1cc(Cl)ccc1Cl,1,?,?,21µM*,2%,4.1µM*
COc1ccc(C(=O)N2CCC(C(=O)Nc3ccccc3Cl)CC2)cc1,.,.,i,.,.,i
O=c1c(Cl)c(Cl)cnn1-c1ccccc1,8,3.7µM*,i,4.1µM*,2%,18µM*
COc1ccc(C(CC(=O)Nc2ccc(Cl)cc2F)NC(=O)C(F)(F)F)cc1 (configuration not stated),7,2%,8.2µM*,-10%,-1%,i
Cc1c(C#N)c(NC(=O)CCl)n(Cc2cccs2)c1C,8,?,?,5.8µM*,0%,?
COc1cccc2sc(N(Cc3cccnc3)C(=O)C3COc4ccccc4O3)nc12 (configuration not stated),.,.,i,.,.,i
C[C@@H]1CN([C@@H](C)CO)C(=O)c2cc(Br)cnc2O[C@H]1CN(C)Cc1cccnc1,.,.,i,.,.,?
Cc1ccccc1-c1nc(CN2CCC(C(=O)NCCc3ccccc3)CC2)c(C)o1,.,.,i,.,.,i
O=C(Nc1ccccc1F)c1ccc(COc2ccc(Cl)cc2Cl)o1,1,15%,i,-10%,-12%,i
COc1ccc(/C=C/C(=O)Nc2ccc(C)c(S(=O)(=O)N3CCOCC3)c2)cc1,-11,6%,4.1µM*,-32%,-7%,i
Cc1c(C(=O)Nc2ccccc2-c2ccccc2)cccc1[N+](=O)[O-],-10,18%,15µM*,-12%,-2%,i
CN(C)CCCNc1cc(N2CCN(C)CC2)ncn1,.,.,i,.,.,i
CC(=O)Nc1ccc(NC2=C(Cl)C(=O)c3ccccc3C2=O)cc1,3,?,?,5.2µM*,-2%,16µM*
O=S1(=O)CCO[C@H]2CCCC[C@@H]2N1Cc1cccc(F)c1,.,.,?,.,.,i
CC(C)CC(=O)/C=C/n1c(=S)oc2ccccc21,-8,3.7µM*,?,8.2µM*,0%,?

# Screening results from PubChem BioAssay.
